# Values joined by “and” are separate entries in the source; they are usually repeats but may differ in a detail not shown here. Equal entries are not always repeated. Inconclusive results are not listed. More than one record can exist for a structure, and the calls need not agree. Active and inactive are the calls of the source. Rule for the calls, unless noted: active = hit-call score of the fitted dose curve at least 0.9, where 1 is the maximum; inactive = score below 0.9.
# Legend:
# [1] = BSK_BT_PBMCCytotoxicity: PBMC Cytotoxicity Assessment in the BioMAP Diversity Plus: BT Assay (AID 2284225); conditions: primary human B cells with PBMC;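 note: PBMC viability measured by Alamar Blue dye reduction fluorescence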
# Procedure, shortened: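 Viability by Alamar Blue reduction (6 h, ex/em 546/580 nm) after 90 h culture of SEB/TSST-1-activated PBMC (20 ng/mL each) given compound 1 h before activation. DMSO served as baseline for curve fitting.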
# [2] = read-out: Secreted IgG (sIgG), gene 3500; assay: BSK_BT_sIgG: BioMAP Diversity Plus: BT Assay for Secreted IgG (sIgG) Biomarker Activity (AID 2284226); conditions: primary human B cells with PBMC
# Protocol: (§1) BSK_BT is a cell-based, multiplexed-readout assay that uses B cell and peripheral blood mononuclear cells, a human vascular primary cell co-culture, with measurements taken at 24 hours after chemical dosing in a microplate: 96-well plate.BSK_BT_sIgG is an assay component measured in the BSK_BT assay. It measures secreted IgG related to regulation of gene expression using ELISA technology.Data from the assay component BSK_BT_sIgG was analyzed at the endpoint, BSK_BT_sIgG, in the positive analysis fitting direction relative to DMSO as the negative control and baseline of activity. Using a type of cytokine quantitation reporter, gain or loss-of-signal activity can be used to understand protein changes. […]
# The levels of cell surface (or secreted, indicated by the prefix "s") biomarker endpoints were measured by ELISA. Overt cytotoxicity to cells in confluent adherent cultures (all systems other than the BT system) was assessed by measuring total protein levels using sulforhodamine B (SRB) staining in parallel cultures at the time of biomarker measurements, indicated as SRB endpoints. For proliferation assays for adherent cell types, individual cell types are cultured at sub-confluence and relative cell numbers quantified by SRB staining at time points optimized for each system (48 h: 3C and CASM3C systems; 72 h: BT and HDF3CGF systems; 96 h: SAg system). […] Plates were read after 6 h.
# [3] = BSK_BT_Bcell_Proliferation: Viability Assessment in the BioMAP Diversity Plus: BT Assay for B cell Proliferation (AID 2284227); conditions: primary human B cells with PBMC
# Procedure, shortened: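 SRB-based protein staining (0.1% SRB after 10% TCA fixation, 560 nm) quantifies proliferation in human B cells co-cultured with PBMC, 72 h post-dosing, with signal gain scored relative to DMSO negative control.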
# [4] = read-out: Interleukin 6 (IL6), IL6 (gene 3569); assay: BSK_BT_xIL6: BioMAP Diversity Plus: BT Assay for Interleukin 6 (IL6) Biomarker Activity (AID 2284228); conditions: primary human B cells with PBMC
# Procedure, shortened: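 Secreted IL-6 in the primary human B cell plus PBMC system, measured by Luminex at 24 h post-chemical, DMSO as baseline. Alamar Blue viability: 75,000 cells/well, chemical 1 h before SEB/TSST-1 (20 ng/mL each), 90 h, then 6 h dye.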
# [5] = read-out: Interleukin 17A (IL17A), IL17A (gene 3605); assay: BSK_BT_xIL17A: BioMAP Diversity Plus: BT Assay for Interleukin 17A (IL17A) Biomarker Activity (AID 2284229); conditions: primary human B cells with PBMC
# Protocol: as §1, with “plate.BSK_BT_xIL17A” for “plate.BSK_BT_sIgG”, “IL-17A” for “IgG”, “LumineX xMAP” for “ELISA”, “BSK_BT_xIL17A” for “BSK_BT_sIgG”, “BSK_BT_xIL17A,” for “BSK_BT_sIgG,”
# The levels of cell surface (or secreted, indicated by the prefix "s") biomarker endpoints were measured by ELISA. Overt cytotoxicity to cells in confluent adherent cultures (all systems other than the BT system) was assessed by measuring total protein levels using sulforhodamine B (SRB) staining in parallel cultures at the time of biomarker measurements, indicated as SRB endpoints. For proliferation assays for adherent cell types, individual cell types are cultured at sub-confluence and relative cell numbers quantified by SRB staining at time points optimized for each system (48 h: 3C and CASM3C systems; 72 h: BT and HDF3CGF systems; 96 h: SAg system). […]
# [6] = read-out: Tumor necrosis factor (Homo sapiens) (UniProt P01375); assay: BSK_BT_xTNFa: BioMAP Diversity Plus: BT Assay for Tumor necrosis factor alpha (TNF-alpha) Biomarker Activity (AID 2284230); conditions: primary human B cells with PBMC
# Procedure, shortened: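 Compounds were added to a B cell plus PBMC co-culture, and after 24 h secreted TNF-alpha was quantified with Luminex xMAP technology, with responses fitted upward from the DMSO control.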
# [7] = read-out: Vascular cell adhesion molecule 1 (VCAM1), VCAM1 (gene 7412); assay: BSK_MyoF_VCAM1: BioMAP Diversity Plus: MyoF Assay for Vascular cell adhesion molecule 1 (VCAM1) Biomarker Activity (AID 2284231); conditions: primary human lung fibroblasts
# Procedure, shortened: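 ELISA readout of VCAM-1 on human lung fibroblast cultures 24 hours after dosing, analyzed for signal gain relative to DMSO. Overt cytotoxicity was checked by sulforhodamine B total-protein staining in parallel cultures.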
# [8] = CCTE_Mundy_HCI_Cortical_Synap_Neur_Matur_CellBodySpotCount: CCTE's Synaptogenesis and Neurite Maturation Assay in rat cortical cells for Cell Body Spot Count, Mundy Lab (AID 2284223)
# Procedure, shortened: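 High-content imaging counts synaptophysin puncta on neuronal cell bodies per neuron after MAP2/synaptophysin immunostaining. Rat primary cortical cells, glia arrested with AraC at DIV 5, were exposed DIV 7–12; signal decrease measured against DMSO.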
# [9] = TAMU_HCS_1.5hr_SingleDonor1434_Cytotoxicity: Cytotoxicity Assessment using High-content Screening (HCS) Fluorescent Imaging for the Texas A&M University (TAMU) 1.5-hr Human Induced Pluripotent Stem Cell (iPSC)-derived Cardiotoxicity Assay (AID 2284234; active = hit-call score of the fitted dose curve at least 0.9, where 1 is the maximum)
# Procedure, shortened: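 Nuclear counts from Hoechst 33342 imaging define cytotoxicity here, with EC10 (10% cell-count loss relative to DMSO) as point of departure. iPSC cardiomyocytes received 0.2-100 uM test chemical in 0.5% DMSO for 1.5 h at 37 C.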
# [10] = TAMU_PeakParms_SingleDonor1434_QT: Texas A&M University (TAMU) 1.5-hr Human Induced Pluripotent Stem Cell (iPSC)-derived Cardiomyocytes Calcium (Ca+2) Flux Assay for Cardiotoxicity: QT (decay-rise ratio) (AID 2284235; active = hit-call score of the fitted dose curve at least 0.9, where 1 is the maximum)
# Procedure, shortened: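 Decay/rise ratio of calcium-flux fluorescence scored after 90 min exposure (37C) of donor 1434 iPSC cardiomyocytes to 0.2–100 uM (0.5% DMSO). Beat-cessation and severe-notch points removed; POD is EC05, a 5% rise over DMSO.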
# Sequence of Tumor necrosis factor (Homo sapiens) (P01375 whole entry, looked up): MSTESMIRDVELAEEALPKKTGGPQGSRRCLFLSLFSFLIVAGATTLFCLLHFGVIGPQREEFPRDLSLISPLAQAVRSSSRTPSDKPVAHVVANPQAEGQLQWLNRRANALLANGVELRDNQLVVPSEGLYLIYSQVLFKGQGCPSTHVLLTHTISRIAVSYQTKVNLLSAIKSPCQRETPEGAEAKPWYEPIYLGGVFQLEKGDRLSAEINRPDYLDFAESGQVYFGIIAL
compound,measurement,setting,value
Cn1cnc([N+](=O)[O-])c1Sc1ncnc2nc[nH]c12,AC50,[1],8.01 µM (active)
same,outcome,[1],inactive
same,AC50,[2],206 nM (active) and 716 nM (active)
same,AC50,[3],10.5 µM (active) and 5.28 µM (active)
same,AC50,[4],8.87 µM (active) and 12.6 µM (active)
same,AC50,[5],12.6 µM (active) and 10.3 µM (active)
same,AC50,[6],12.6 µM (active)
same,outcome,[7],inactive
CC[C@H]1OC(=O)[C@H](C)[C@@H](O[C@H]2C[C@@](C)(OC)[C@@H](O)[C@H](C)O2)[C@H](C)[C@@H](O[C@@H]2O[C@H](C)C[C@H](N(C)C)[C@H]2O)[C@](C)(O)C[C@@H](C)C(=O)[C@H](C)[C@@H](O)[C@]1(C)O,outcome,[8],inactive
O=P(OC(CCl)CCl)(OC(CCl)CCl)OC(CCl)CCl,outcome,[8],inactive
CCCCCCc1ccc(O)cc1O,AC50,[9],50 µM (active)
same,outcome,[10],inactive
NC(=O)NO,outcome,[8],inactive
same,outcome,[10],inactive
Cn1c(=O)c2c(ncn2C)n(C)c1=O,outcome,[8],inactive
O=C1CCC(N2C(=O)c3ccccc3C2=O)C(=O)N1 (stereo unspecified),outcome,[8],inactive
